Compounds with a hit are over-represented: about 0.82% of the library has one in this group of screens.
TcdB GH inh – inhibitors of Clostridioides difficile toxin B glycohydrolase; P18177; TcdB glycohydrolase enzymatic assay, plate reader; inhibition, % at 9.99 µM; actives 0.24% (n = 350,000); AID 652162; in the data active = inhibition above about 10%
PrPC TRFRET – reduces human prion protein on the cell surface | P04156 | cell surface PrPC, TR-FRET read-out | inhibition, % at 13.8 µM | actives 0.43% (n = 370,000) | AID 720596; in the data active = inhibition above about 24%
VHR inh abs – DUSP3 (human) phosphatase inhibition | recombinant VHR phosphatase, pNPP absorbance | actives 0.52% (n = 290,000) | inhibition, % at 13.3 µM | P51452; in the data active = inhibition above about 50%
Numbers stand for hits.

For COC(=O)C[C@H]1CC[C@H]2[C@@H](COc3ccc(NC(=O)Nc4ccc(C#N)cc4)cc3C(=O)N2C)O1 the results were TcdB GH inh inactive.
Screening C[C@@H]1CN([C@@H](C)CO)C(=O)c2cc(NS(=O)(=O)c3ccc(Cl)cc3)ccc2O[C@@H](C)CCCCO[C@@H]1CN(C)C(=O)c1ccccc1 returned TcdB GH inh inactive.
Cc1ccc(C)c(NS(=O)(=O)c2cc(C(=O)NCc3ccncc3)ccc2C)c1 was read as TcdB GH inh inactive, PrPC TRFRET inactive and VHR inh abs inactive.
Screening O=c1oc2ccccc2c(NC2CCCCC2)c1NS(=O)(=O)c1ccc(F)cc1 returned TcdB GH inh inactive, PrPC TRFRET inactive and VHR inh abs inactive.
For CO[C@@H]1CN(C)C(=O)c2cc(NS(=O)(=O)c3ccccc3)ccc2OC[C@H](C)N(Cc2nccs2)C[C@H]1C the results were TcdB GH inh inactive.
CNC[C@H]1Oc2ccc(NS(=O)(=O)c3cn(C)cn3)cc2CC(=O)N([C@@H](C)CO)C[C@H]1C was read as TcdB GH inh inactive.
COc1ccccc1CN1CCCC(CN(CCN(C)C)C(=O)c2ccc(C)cc2)C1 (configuration not stated) was read as TcdB GH inh inactive, PrPC TRFRET inactive and VHR inh abs 51.
COc1c(O)cc2c(c1O)C1OC(CO)C(O)C(O)C1OC2=O (configuration not stated) was read as TcdB GH inh inactive and PrPC TRFRET inactive.
COc1cccc(-c2ccc([C@@H]3[C@H]4CN(C(=O)c5ccncc5)CC(=O)N4[C@H]3CO)cc2)c1 was read as TcdB GH inh inactive.
For O=S1(=O)N=C(Nc2ccc(S(=O)(=O)N3CCCCC3)cc2)c2ccccc21 the results were PrPC TRFRET inactive and VHR inh abs 53.
For COC(=O)c1cc(Br)c(=O)n(-c2ccccn2)c1 the results were PrPC TRFRET inactive and VHR inh abs inactive.
Screening CS(=O)(=O)c1nc(-c2ccccc2)cc(C(F)(F)F)n1 returned PrPC TRFRET 29 and VHR inh abs inactive.
For CC1=NN(CCC#N)C(=O)/C1=C/c1ccc(N(C)C)cc1 the results were TcdB GH inh inactive, PrPC TRFRET inactive and VHR inh abs 59.8.
For O=C(O)c1ccc(-c2nnc(-c3ccc([N+](=O)[O-])cc3)o2)cc1 the results were TcdB GH inh inactive, PrPC TRFRET inactive and VHR inh abs inactive.
For Cc1cc(C(=O)Nc2cccc3c2O[C@H](CN(C)Cc2ccc(C(=O)O)cc2)[C@H](C)CN([C@@H](C)CO)C3=O)n(C)n1 the results were TcdB GH inh inactive.
Screening C[C@@H]1CN([C@H](C)CO)C(=O)c2cc(-c3cccc(C#N)c3)cnc2O[C@H]1CN(C)Cc1cccnc1 returned TcdB GH inh inactive.
`O=C(CSc1ccc2nnc(-c3cccs3)n2n1)N1CCOCC1` gave TcdB GH inh inactive and PrPC TRFRET inactive.
`C[C@@H]1CN([C@@H](C)CO)C(=O)c2cc(NC(=O)CCC(F)(F)F)ccc2O[C@H]1CN(C)Cc1ccccc1` gave TcdB GH inh inactive.
For CC(=O)N/C(=C\c1ccccc1)C(=O)OCC(=O)NC1CCCC1 the results were TcdB GH inh inactive, PrPC TRFRET inactive and VHR inh abs 58.
Screening Cc1ccc(N(C(=O)c2csnn2)C(C(=O)NC2CCCCC2)c2ccccn2)c(C)c1 (configuration not stated) returned TcdB GH inh inactive, PrPC TRFRET inactive and VHR inh abs inactive.
For O=c1[nH]c(/C=C\c2ccc(O)c(Cl)c2)nc(O)c1[N+](=O)[O-] the results were TcdB GH inh 12, PrPC TRFRET inactive and VHR inh abs inactive.
Screening COc1cccc(C(=O)Nc2ccc3c(c2)C(=O)N(C)C[C@@H](OC)[C@H](C)CN(C)[C@@H](C)CO3)c1 returned TcdB GH inh inactive.
Screening COCC(=O)Nc1ccc2c(c1)C(=O)N(C)C[C@H](OC)[C@H](C)CN(Cc1cncnc1)[C@@H](C)CO2 returned TcdB GH inh inactive.
Cc1ccc(/C=N/NC(=O)c2cccc(S(=O)(=O)Nc3ccccc3Cl)c2)o1 was read as TcdB GH inh 12, PrPC TRFRET inactive and VHR inh abs inactive.
For COc1ccc(C#Cc2ccc3c(=O)c4ccccc4n(C)c3c2)cc1 the results were VHR inh abs inactive.
`C[C@@H]1CCCCO[C@@H](CN(C)S(=O)(=O)c2cn(C)cn2)[C@H](C)CN([C@H](C)CO)C(=O)c2cc(NC(=O)CCC(F)(F)F)ccc2O1` gave TcdB GH inh inactive.
`O=C(CSC1=NCCS1)Nc1ccc2ccccc2c1` gave TcdB GH inh inactive, PrPC TRFRET inactive and VHR inh abs inactive.
For Cn1c(=O)c2c(O)cc(=O)n(-c3ccccc3)c2n(C)c1=O the results were PrPC TRFRET inactive and VHR inh abs 51.
CCC(C(=O)N1CCN(Cc2ccc3c(c2)OCO3)CC1)n1c(=O)[nH]c2ccccc2c1=O (configuration not stated) was read as TcdB GH inh inactive, PrPC TRFRET inactive and VHR inh abs 51.
Screening O=c1onc(-c2ccccc2)n1Cc1ccc([N+](=O)[O-])cc1 returned TcdB GH inh 10 and PrPC TRFRET inactive.
For CO[C@@H]1CN(C)C(=O)c2cc(NC(=O)c3ccc(Oc4ccccc4)cc3)ccc2OC[C@@H](C)NC[C@H]1C the results were TcdB GH inh inactive.
N#C/C(=C\c1cccnc1)C(=O)NC1CCCCC1 was read as PrPC TRFRET inactive and VHR inh abs inactive.
Screening O=C(NNC(=O)c1cccc2ccccc12)c1cccc(F)c1 returned TcdB GH inh 11 and PrPC TRFRET inactive.
For O=C(C[C@@H]1CC[C@@H]2[C@H](COC[C@@H](O)CN2C(=O)c2cccnc2)O1)NCc1ccc(Cl)cc1 the results were TcdB GH inh inactive.
`O=C(CSc1ccc2nnc(-c3ccc(F)cc3)n2n1)N1CCOCC1` gave TcdB GH inh 24 and PrPC TRFRET inactive.
For CC(C)Nc1ccc(Nc2ccnc3cc4ccccc4cc23)cc1 the results were TcdB GH inh inactive, PrPC TRFRET inactive and VHR inh abs inactive.
Screening O=C(NC(=S)N1CCN(c2ccc([N+](=O)[O-])cc2)CC1)c1ccco1 returned TcdB GH inh inactive, PrPC TRFRET inactive and VHR inh abs 53.
O=C(N=Nc1c(O)[nH]c2ccc([N+](=O)[O-])cc12)c1ccccc1Cl was read as TcdB GH inh inactive, PrPC TRFRET inactive and VHR inh abs 57.
CC(=O)N(C)C[C@H]1Oc2ncc(-c3cccnc3)cc2C(=O)N([C@H](C)CO)C[C@@H]1C was read as TcdB GH inh inactive.
`CC(C)[C@H](CO)N(Cc1cccc(F)c1)c1nc(Nc2cccc(Cl)c2)c2ncn(C(C)C)c2n1` gave TcdB GH inh inactive, PrPC TRFRET inactive and VHR inh abs inactive.
`COc1ccc(-c2nc(-c3ccc(Br)o3)no2)cc1OC` gave TcdB GH inh inactive, PrPC TRFRET inactive and VHR inh abs inactive.
COc1ccc(CNCc2ccc(F)cc2)c(OC)c1 was read as TcdB GH inh inactive, PrPC TRFRET inactive and VHR inh abs inactive.
CCCN1[C@@H]2Cn3c(ccc(-c4cccnc4)c3=O)[C@H]1[C@@H](C(=O)NCCc1cn(C)cn1)[C@@H]2CO was read as TcdB GH inh inactive.
